Measurements: PubChem BioAssay (EPA / NIEHS)
Records with an inconclusive call do not appear. Active and inactive are the calls of the source. How the source made its calls, unless noted: active means hit-call score of the fitted dose curve at least 0.9, where 1 is the maximum; inconclusive means response in the unintended direction; inactive means score below 0.9.

Legend:
[1] = TOX21_p53_BLA_p2_viability: Viability Assessment in the Tox21 HCT-116 p53 Agonism Beta-lactamase Assay, Phase 2 (AID 2283591);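 further: compound exposure lasted 16 h at 37 °C; actives lower the ATP signal meaning cytotoxicity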
Procedure, shortened: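 HCT-116 p53-bla cells (4000/well) rested 5 h at 37C, then received compounds in DMSO (217-fold dilution) for 16 h at 37C, 5% CO2. After the CCF4 read, CellTiter-Glo was added; ATP luminescence was read after 30 min at room temperature.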

[2] = biological target: Cellular tumor antigen p53 (Homo sapiens) (UniProt P04637); assay: TOX21_p53_BLA_p2_ratio: Tox21 HCT-116 p53 Agonism Beta-lactamase Assay, Ratio, Phase 2 (AID 2283592)
Cellular tumor antigen p53 (Homo sapiens), sequence (P04637 whole entry, looked up): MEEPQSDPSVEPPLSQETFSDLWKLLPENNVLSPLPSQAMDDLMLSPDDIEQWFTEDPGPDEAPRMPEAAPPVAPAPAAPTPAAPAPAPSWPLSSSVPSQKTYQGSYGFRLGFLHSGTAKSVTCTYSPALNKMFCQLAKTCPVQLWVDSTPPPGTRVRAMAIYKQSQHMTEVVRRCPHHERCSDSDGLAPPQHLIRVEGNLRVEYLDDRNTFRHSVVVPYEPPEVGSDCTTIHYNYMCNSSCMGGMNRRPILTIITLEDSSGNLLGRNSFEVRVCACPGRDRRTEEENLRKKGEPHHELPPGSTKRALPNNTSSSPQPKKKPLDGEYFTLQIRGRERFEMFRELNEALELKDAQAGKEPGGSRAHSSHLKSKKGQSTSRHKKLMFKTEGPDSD
Procedure, shortened: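 Read-out is the blue/green (460/530 nm, 405 nm excitation) ratio after 2 h CCF4-AM loading, fitted as gain versus DMSO. Compounds, pinned at 217-fold dilution from DMSO stocks, stayed 16 h on HCT-116 beta-lactamase reporter cells seeded 5 h earlier.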

[3] = TOX21_p53_BLA_p3_viability: Viability Assessment in the Tox21 HCT-116 p53 Agonism Beta-lactamase Assay, Phase 3 (AID 2283593);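 further: cells exposed to compound for 16 h before reading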
Procedure, shortened: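 HCT-116 cells (4000/well) rested 5 h at 37C, then got DMSO compounds by pin tool (217-fold dilution) for 16 h at 37C, 5% CO2. After the bla read, CellTiter-Glo was added and luminescence read at 30 min, room temperature.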

[4] = biological target: Cellular tumor antigen p53 (Homo sapiens) (UniProt P04637); assay: TOX21_p53_BLA_p4_ratio: Tox21 HCT-116 p53 Agonism Beta-lactamase Assay, Ratio, Phase 4 (AID 2283601)
Procedure, shortened: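 HCT116 cells carrying an inducible beta-lactamase reporter were plated at 4000 cells/well, rested 5 h, then exposed to compounds in DMSO (217-fold dilution) for 16 h at 37C. CCF4-AM substrate was loaded 2 h at room temperature; 460/530 nm emission ratio scored gain-of-signal versus DMSO.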

[5] = biological target: Cellular tumor antigen p53 (Homo sapiens) (UniProt P04637); assay: TOX21_p53_BLA_p3_ratio: Tox21 HCT-116 p53 Agonism Beta-lactamase Assay, Ratio, Phase 3 (AID 2283596)
Procedure, shortened: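 Cells were seeded at 4000/well, rested 5 h at 37C, then dosed with DMSO compound solutions (217-fold dilution) for 16 h. CCF4-AM substrate was loaded for 2 h at room temperature, and the 460/530 nm emission ratio was fitted for gain of signal versus DMSO.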

[6] = TOX21_p53_BLA_p5_viability: Viability Assessment in the Tox21 HCT-116 p53 Agonism Beta-lactamase Assay, Phase 5 (AID 2283600)
Procedure, shortened: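 Viability came from CellTiter-Glo ATP luminescence, read after 30 min at room temperature. Before this, HCT-116 p53-bla cells (4000/well) had 16 hours of compound exposure at 37C, with DMSO stocks diluted 217-fold on transfer.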

[7] = CCTE_Harrill_HTTr_Viability_MCF7: CCTE's 6-hour Cell Viability Assessment for the High-Throughput Transcriptomics (HTTr) Platform, in MCF-7 cells cultured in DMEM + 10% fetal bovine serum, Harrill Lab (AID 2284010; active means hit-call score of the fitted dose curve at least 0.9, where 1 is the maximum; inactive means score below 0.9)
Procedure, shortened: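 Read-out is propidium iodide gain of signal by high-content imaging, reflecting membrane integrity loss. Measurements are taken 6 h after dosing, eight concentrations per chemical, with DMSO serving as baseline for bidirectional curve fitting.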

[8] = CCTE_Harrill_HTTr_Apoptosis_MCF7: CCTE's 6-hour Apoptosis Assessment for the High-Throughput Transcriptomics (HTTr) Platform, in MCF-7 cells cultured in DMEM + 10% fetal bovine serum, Harrill Lab (AID 2284011; active means hit-call score of the fitted dose curve at least 0.9, where 1 is the maximum; inactive means score below 0.9)
Procedure, shortened: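 High-content imaging of CellEvent Caspase 3/7 Green signal follows a six-hour exposure, with eight concentrations per chemical. MCF-7 cells grown in DMEM plus 10% fetal bovine serum; activity fitted in both directions against DMSO.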

[9] = CCTE_Harrill_HTTr_CellCount_MCF7: CCTE's Cell Proliferation Assessment for the High-Throughput Transcriptomics (HTTr) Platform, Harrill Lab (AID 2284012);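 further: cells exposed to compound for six hours; intended direction is loss of nuclei count meaning fewer cells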
Procedure, shortened: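 Cell count served as viability reporter: loss of Hoechst-stained nuclei, counted by high content imaging, marks decreased growth or survival. Exposure was 6 h in MCF-7 cells across eight concentrations, with DMSO as baseline.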

[10] = CCTE_Shafer_MEA_dev_firing_rate_mean: CCTE's Neural Network Formation Assay for Mean Firing Rate, Shafer Lab (AID 2284031; active means hit-call score of the fitted dose curve at least 0.9, where 1 is the maximum; inactive means score below 0.9)
Procedure, shortened: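 Steps: seed rat cortical cells (1.5 x 10^5/well) with laminin on PEI-coated MEA; dose day 0; record DIV 5/7/9/12, full media and compound exchange after DIV 5 and 9 recordings; compute well-mean firing rate AUC.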

[11] = CCTE_Shafer_MEA_dev_per_burst_spike_percent: CCTE's Neural Network Formation Assay for Percent of Spikes in a Burst, Shafer Lab (AID 2284032; active means hit-call score of the fitted dose curve at least 0.9, where 1 is the maximum; inactive means score below 0.9;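 further: fitted as a decrease in burst spike percentage below DMSO baseline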)
Procedure, shortened: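 Value is trapezoidal AUC over recordings on days 5, 7, 9 and 12 of the well-mean fraction of spikes falling in single-electrode bursts; rat cortical cultures exposed continuously from plating, treatment renewed DIV 5 and 9, fitted downward against DMSO.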

[12] = CCTE_Shafer_MEA_dev_active_electrodes_number: CCTE's Neural Network Formation Assay for Number of Active Electrodes, Shafer Lab (AID 2284040)
Procedure, shortened: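 Counts electrodes per well firing at least 5 spikes/min, recorded on days 5, 7, 9 and 12 in rat cortical cultures dosed continuously from plating (treatment refreshed DIV 5, 9). Value is the area under the curve over recordings, fitted downward relative to DMSO.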

[13] = CCTE_Shafer_MEA_dev_burst_rate: CCTE's Neural Network Formation Assay for Burst Rate, Shafer Lab (AID 2284042; active means hit-call score of the fitted dose curve at least 0.9, where 1 is the maximum; inactive means score below 0.9)
Procedure, shortened: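 Rat primary cortical cultures on PEI/laminin MEA; compound from plating, re-dosed at DIV 5, 9 media change. Single-electrode bursts/recording length, well mean of active electrodes; AUC over DIV 5–12 recordings; loss-of-signal vs DMSO.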

[14] = CCTE_Shafer_MEA_dev_bursting_electrodes_number: CCTE's Neural Network Formation Assay for Number of Bursting Electrodes, Shafer Lab (AID 2284043);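 further: potency is for loss of bursting electrodes relative to DMSO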
Procedure, shortened: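 Counted: electrodes with burst rate ≥1 per 2 min in each well. Cells: primary rat cortex, 1.5 x 10^5/well, on 16-electrode MEA wells. Exposure: DIV 0–12, compound renewed DIV 5 and 9. Recording days 5, 7, 9, 12; AUC vs DMSO baseline.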

[15] = CCTE_Shafer_MEA_dev_per_burst_interspike_interval: CCTE's Neural Network Formation Assay for Burst Interspike Interval, Shafer Lab (AID 2284044; active means hit-call score of the fitted dose curve at least 0.9, where 1 is the maximum; inactive means score below 0.9;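 further: potency for a decrease of within-burst interspike interval below DMSO level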)
Procedure, shortened: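 Mean interspike interval within single-electrode bursts, averaged over bursting electrodes, from rat cortical cultures on MEA plates recorded on days 5, 7, 9 and 12. Continuous compound exposure from plating; trapezoidal AUC fitted downward relative to DMSO.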

[16] = CCTE_Shafer_MEA_dev_burst_duration_mean: CCTE's Neural Network Formation Assay for Mean Burst Duration, Shafer Lab (AID 2284045; active means hit-call score of the fitted dose curve at least 0.9, where 1 is the maximum; inactive means score below 0.9)
Procedure, shortened: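 Network-formation assay in primary rat cortical neurons; treatment spans twelve days of development. Mean burst duration per well is integrated by trapezoidal AUC and fitted in the loss-of-signal direction against DMSO baseline.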

[17] = CCTE_Shafer_MEA_dev_interburst_interval_mean: CCTE's Neural Network Formation Assay for Mean Interburst Interval, Shafer Lab (AID 2284046; active means hit-call score of the fitted dose curve at least 0.9, where 1 is the maximum; inactive means score below 0.9;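 further: well-mean interburst interval of bursting electrodes as AUC over four recording days; curve fitted for decrease in interburst interval relative to DMSO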)
Procedure, shortened: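 Rat cortical neurons, 1.5 x 10^5 cells/well, 48-well MEA; compound from day 0 through DIV 12, media and treatment renewed DIV 5/9. Recordings DIV 5, 7, 9, 12; well-mean interburst interval → trapezoidal AUC, loss direction vs DMSO.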

[18] = CCTE_Shafer_MEA_dev_inter_network_spike_interval_mean: CCTE's Neural Network Formation Assay for Mean Inter-network Spike Interval, Shafer Lab (AID 2284047; active means hit-call score of the fitted dose curve at least 0.9, where 1 is the maximum; inactive means score below 0.9)
Procedure, shortened: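 Primary rat cortical neurons on PEI-coated 48-well MEAs (16 electrodes/well) were exposed from plating day 0 to DIV 12, with dosing renewed at DIV 5 and 9. Recordings at DIV 5, 7, 9, 12 were collapsed by trapezoidal AUC, loss-of-signal fit vs DMSO.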

[19] = CCTE_Shafer_MEA_dev_network_spike_number: CCTE's Neural Network Formation Assay for Number of Network Spikes, Shafer Lab (AID 2284048; active means hit-call score of the fitted dose curve at least 0.9, where 1 is the maximum; inactive means score below 0.9;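 further: synchronized bursts across electrodes counted on days 5 7 9 12 and integrated as AUC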)
Procedure, shortened: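 Extracellular recordings from 16-electrode wells track network formation in rat cortical cultures under continuous treatment from plating. The endpoint is network spike number, expressed as AUC across DIV 5–12 relative to DMSO vehicle.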

[20] = CCTE_Shafer_MEA_dev_network_spike_peak: CCTE's Neural Network Formation Assay for Mean Number of Electrodes in Network Spike, Shafer Lab (AID 2284049; active means hit-call score of the fitted dose curve at least 0.9, where 1 is the maximum; inactive means score below 0.9;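 further: fitted for loss of signal meaning fewer electrodes in network spikes than DMSO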)
Procedure, shortened: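 Continuous 12-day exposure of rat cortical cultures, starting at plating, on MEA plates. Endpoint: electrodes participating in network-spike peaks, AUC across DIV 5–12, DMSO as negative control.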

[21] = CCTE_Shafer_MEA_dev_spike_duration_mean: CCTE's Neural Network Formation Assay for Mean Spike Duration, Shafer Lab (AID 2284051; active means hit-call score of the fitted dose curve at least 0.9, where 1 is the maximum; inactive means score below 0.9;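 further: mean network spike duration pooled as area under curve over DIV 5 to 12 recordings; potency for a decrease in mean network spike duration versus DMSO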)
Procedure, shortened: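 Rat cortical primary cultures, 48-well MEA (16 electrodes/well); compound from plating, renewed DIV 5, 9. Network spike duration (AxIS adaptive detector) recorded DIV 5/7/9/12, combined as trapezoidal AUC; loss direction vs DMSO.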

[22] = CCTE_Shafer_MEA_dev_network_spike_duration_std: CCTE's Neural Network Formation Assay for Standard Deviation of Network Spike Duration, Shafer Lab (AID 2284052; active means hit-call score of the fitted dose curve at least 0.9, where 1 is the maximum; inactive means score below 0.9;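 further: area under curve of spike duration SD across recording days 5 to 12; hits are decreases in network spike duration SD versus DMSO vehicle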)
Procedure, shortened: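 Rat cortical cultures, 1.5 x 10^5 cells/well, exposed continuously from plating to DIV 12 with media/compound renewal at DIV 5, 9. Spontaneous activity recorded DIV 5/7/9/12, AxIS adaptive spike detector; AUC across days; negative direction vs DMSO.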

[23] = CCTE_Shafer_MEA_dev_per_network_spike_spike_number_mean: CCTE's Neural Network Formation Assay for Mean Number of Spikes in a Network Spike, Shafer Lab (AID 2284053; active means hit-call score of the fitted dose curve at least 0.9, where 1 is the maximum; inactive means score below 0.9)
Procedure, shortened: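 Rat cortical primary cultures on 48-well MEA; compound from day 0, re-dosed with full media change DIV 5, 9. Recorded DIV 5, 7, 9, 12; spikes in 0.05 s window at network-spike peak ÷ total network spikes; AUC; loss vs DMSO.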

[24] = CCTE_Shafer_MEA_dev_per_network_spike_spike_percent: CCTE's Neural Network Formation Assay for Percent of Spikes in a Network Spike, Shafer Lab (AID 2284054; active means hit-call score of the fitted dose curve at least 0.9, where 1 is the maximum; inactive means score below 0.9)
Procedure, shortened: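 Developing networks of rat cortical neurons are dosed at day 0 and recorded extracellularly four times up to day 12. The endpoint is the area under the curve of percent spikes in network spikes, fitted in the negative direction relative to DMSO.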

[25] = CCTE_Shafer_MEA_dev_LDH: CCTE's Lactate Dehydrogenase Assay for Cytotoxicity in the Neural Network Formation Assay, Shafer Lab (AID 2284068);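 further: exposure for twelve days from plating with re-dosing on DIV 5 and 9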
Procedure, shortened: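 Rat cortical primary neurons, MEA culture; dosing day 0–12, full medium plus compound exchange DIV 5, 9. Read-out: LDH enzyme activity, spectrophotometric. DMSO = negative control/baseline; signal loss → cytotoxicity.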

[26] = CCTE_Shafer_MEA_dev_mutual_information_norm: CCTE's Neural Network Formation Assay for Mutual Information Normalization, Shafer Lab (AID 2284091; active means hit-call score of the fitted dose curve at least 0.9, where 1 is the maximum; inactive means score below 0.9)
Procedure, shortened: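 Exposure of primary rat cortical neurons began at plating and ran to DIV 12, with full media and treatment renewal after DIV 5 and 9 recordings. Mutual information AUC (DIV 5–12) was analysed for loss versus DMSO.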

[27] = CCTE_Shafer_MEA_dev_correlation_coefficient_mean: CCTE's Neural Network Formation Assay for Mean Correlation Coefficient, Shafer Lab (AID 2284093; active means hit-call score of the fitted dose curve at least 0.9, where 1 is the maximum; inactive means score below 0.9;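 further: well mean pairwise spike train correlation integrated as AUC over recording days 5 to 12; potency fitted for loss of correlation relative to DMSO vehicle wells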)
Procedure, shortened: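 Rat cortical cultures, 1.5 x 10^5 cells/well, dosed from day 0 for 12 days. Spontaneous spikes recorded DIV 5/7/9/12; electrode-pair correlation coefficients averaged, AUC taken. Fit in loss direction vs DMSO.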

[28] = TAMU_PeakParms_SingleDonor1434_Chronotropy: Texas A&M University (TAMU) 1.5-hr Human Induced Pluripotent Stem Cell (iPSC)-derived Cardiomyocytes Calcium (Ca+2) Flux Assay for Cardiotoxicity: Chronotropy (changes in peak frequency) (AID 2284217; active means hit-call score of the fitted dose curve at least 0.9, where 1 is the maximum; inactive means score below 0.9); settings: actives raise or lower the signal
Procedure, shortened: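 iPSC-CMs, donor 1434; 4 conc (0.2–100 uM), 0.5% v/v DMSO, 90 min, 37C/5% CO2; Ca2+ flux fluorescence → peak.freq.avg; peak.freq.avg = 0 dropped; bidirectional fit vs DMSO; EC05 POD.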

[29] = TAMU_PeakParms_SingleDonor1434_Asystole: Texas A&M University (TAMU) 1.5-hr Human Induced Pluripotent Stem Cell (iPSC)-derived Cardiomyocytes Calcium (Ca+2) Flux Assay for Cardiotoxicity: Asystole (quiescence of beating) (AID 2284328)
Procedure, shortened: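 Human iPSC-derived cardiomyocytes (donor 1434) were exposed to 0.2, 1, 10 and 100 uM compound in 0.5% DMSO for 90 min at 37C. Ca2+-dye fluorescence gave average peak frequency; POD is EC95, a 95% beat-rate drop versus DMSO.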

**Q.** For `CCC(=O)O[C@]1(C(=O)CCl)[C@@H](C)C[C@H]2[C@@H]3CCC4=CC(=O)C=C[C@]4(C)[C@@]3(F)[C@@H](O)C[C@@]21C`, which outcome [1] is on record?
**A.** The outcome was “inactive”.

**Q.** And the outcome [2]?
**A.** The outcome was “inactive”.

**Q.** And the outcome [3]?
**A.** The outcome was “inactive”.

**Q.** And the outcome [4]?
**A.** Its outcome is “inactive”.

**Q.** What does the source list for `O=C1c2ccccc2C(=O)C1c1ccc(Cl)cc1`?
**A.** outcome [1]: inactive; outcome [2]: inactive; outcome [5]: inactive

**Q.** Which results are given for `O=C(OC(=O)c1ccccc1)c1ccccc1`?
**A.** outcome [1]: inactive; outcome [2]: inactive; outcome [3]: inactive; outcome [6]: inactive; outcome [4]: inactive

**Q.** What does the source list for `N[C@H]1C(O)O[C@H](CO)[C@@H](O)[C@@H]1O` (some centres undefined)?
**A.** outcome [1]: inactive; outcome [2]: inactive; outcome [3]: inactive; outcome [6]: inactive; outcome [4]: inactive

**Q.** What does the source list for `c1ccc2cc3c4ccccc4c4ccccc4c3cc2c1`?
**A.** outcome [1]: inactive; outcome [2]: inactive; outcome [3]: inactive; outcome [6]: inactive; outcome [7]: inactive; outcome [8]: inactive; outcome [9]: inactive; outcome [10]: inactive; AC50 [11]: 1970 nM (active); outcome [12]: inactive; outcome [13]: inactive; AC50 [14]: 3010 nM (active); AC50 [15]: 1970 nM (active); outcome [16]: inactive; outcome [17]: inactive; outcome [18]: inactive; outcome [19]: inactive; AC50 [20]: 1980 nM (active); AC50 [21]: 2970 nM (active); outcome [22]: inactive; outcome [23]: inactive; AC50 [24]: 3230 nM (active); AC50 [25]: 2330 nM (active); outcome [26]: inactive; AC50 [27]: 3220 nM (active); AC50 [28]: 710 nM (active); outcome [29]: inactive
